Compounds with a hit are over-represented: about 2.4% of the library has one in this group of screens.
PP1 counter: blocks human PP1-alpha phosphatase, a PP5 counter-screen; 0.9% of 320,000 active; P62136; purified PP1alpha, OMFP fluorescence; inhibition, % at 6.7 µM;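 active = inhibition above the mean inhibition of all tested compounds plus 3 SD, computed separately for each screening campaign, cut at about 15% in these data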
NadD inh: NadD (S. aureus) enzyme inhibition. purified NadD enzyme, colorimetric absorbance read-out. inhibition, % at 20 µM. 0.78% of 360,000 active. AID 602399; in the data active = inhibition above about 26%
Rpn11 inh: inhibitors of human proteasome Rpn11; O00487; human 26S proteasome, Ub4-pepOG fluorescence polarization; 20S core pre-blocked with epoxomicin; inhibition, % at 20 µM; 0.59% of 360,000 active; AID 588493;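 active = inhibition at 20 µM, scaled to each plate's controls, above about 33%, limit read from the data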
PP5 primary: blocks human protein phosphatase 5 activity | purified PP5c, OMFP substrate fluorescence | P53041 | 0.18% of 320,000 active | inhibition, % at 6.7 µM;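 active = inhibition above the campaign's mean inhibition across all tested compounds plus 3 SD, cut at about 9.5% in these data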;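 note: 0% = DMSO only and 100% = 100 µM cantharidin control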
PREPL inh: inhibits the human prolyl oligopeptidase-like enzyme. Q4J6C6. recombinant PREPL, fluorescence polarization activity-based probe. inhibition, % at 5.96 µM. 0.68% of 320,000 active;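 note: 0% = enzyme with DMSO and 100% = wells lacking enzyme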
Target sequence (Q4J6C6 whole entry, looked up): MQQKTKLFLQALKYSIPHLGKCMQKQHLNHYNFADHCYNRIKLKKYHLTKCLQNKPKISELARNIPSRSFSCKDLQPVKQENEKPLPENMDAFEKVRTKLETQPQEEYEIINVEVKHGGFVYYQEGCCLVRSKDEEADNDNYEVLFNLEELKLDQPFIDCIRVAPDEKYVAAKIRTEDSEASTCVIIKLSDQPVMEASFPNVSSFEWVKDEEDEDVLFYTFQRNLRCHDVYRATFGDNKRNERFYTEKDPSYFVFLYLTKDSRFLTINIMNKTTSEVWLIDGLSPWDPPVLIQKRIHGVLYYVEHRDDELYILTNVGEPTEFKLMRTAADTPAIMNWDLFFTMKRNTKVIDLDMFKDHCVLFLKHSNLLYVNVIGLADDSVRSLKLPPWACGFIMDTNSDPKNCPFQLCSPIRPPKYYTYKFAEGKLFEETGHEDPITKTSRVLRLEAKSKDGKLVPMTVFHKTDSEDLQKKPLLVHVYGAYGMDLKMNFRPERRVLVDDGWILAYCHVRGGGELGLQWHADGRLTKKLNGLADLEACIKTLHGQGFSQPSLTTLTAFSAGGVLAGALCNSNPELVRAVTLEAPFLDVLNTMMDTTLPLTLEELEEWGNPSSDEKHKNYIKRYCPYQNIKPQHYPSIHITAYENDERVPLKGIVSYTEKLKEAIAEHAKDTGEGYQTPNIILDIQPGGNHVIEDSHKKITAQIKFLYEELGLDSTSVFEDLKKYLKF
PREPL confirm: human PREPL inhibition, confirmation; shares compounds with PREPL inh; recombinant PREPL, fluorescence polarization activity probe; inhibition, % at 5.96 µM; 67% of 2,000 active;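 note: 0% = protein with DMSO and 100% = wells lacking protein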
* marks the source's active call; other numbers are inactive results; . = no result shown. Cut-off read from the data, not from the text of the source, unless noted: active = inhibition above about 43%; inactive = the rest.

SMILES	PP1 counter	NadD inh	Rpn11 inh	PP5 primary	PREPL inh	PREPL confirm
CCN(C(=O)COC(=O)CCCOc1ccc(Cl)cc1C)c1c(N)n(Cc2ccccc2)c(=O)[nH]c1=O	.	2	-2	.	.	.
COc1ccc(NCc2nc3ccccc3n2CCOc2ccc(C)cc2)cc1	9	12	17	1	62*	60*
CC1=NN(c2ccccc2)C(=O)/C1=C\c1ccc(Br)s1	15	-4	-3	2	-3	.
COc1ccc(NCC(=O)N/N=C/C=C\c2ccccc2)cc1	-2	16	5	-6	67*	46*
COc1cc(CN2CCN(c3ncccn3)CC2)cc(OC)c1	3	4	4	3	-7	.
CC(=O)Nc1cc(OC(=O)c2ccco2)cc(OC(=O)c2ccco2)c1	-4	-1	-1	6	50*	37
COc1ccc(CCNC(=O)c2cccc(S(=O)(=O)N3CCOCC3)c2)cc1OC	1	2	2	0	9	.
COc1nc(NCCN2CCOCC2)nc(Nc2ccc([N+](=O)[O-])cc2)n1	0	4	-2	5	47*	41
N#C/C(=C\c1cccnc1)c1nc2ccccc2[nH]1	-1	2	1	0	56*	13
CCOC(=O)C1=C(COC(=O)CNS(=O)(=O)c2ccc(NC(C)=O)cc2)NC(=O)NC1C (stereo not drawn)	.	-1	4	.	.	.
O=c1c2sc3nc(N4CCOCC4)c4c(c3c2ncn1-c1ccccc1)CCCC4	6	0	3	2	-7	.
O=C(Cc1ccccc1Cl)Nc1ccc(S(=O)(=O)Nc2nccs2)cc1	0	-2	0	-1	-1	.
COc1cc(NCCCCCCCN)c2ncccc2c1	1	18	20	4	55*	31
N#CC1=C(Nc2ccccc2)SC=C(c2ccc(F)cc2)N=C1N1CCOCC1	1	.	.	1	52*	36
Cc1c(NCc2cc(Cl)cc(Cl)c2O)c(=O)n(-c2ccccc2)n1C	-1	6	-3	-2	50*	58*
CCCCCCC(=O)N1C/C=C\C(c2ccc(OC)cc2)N(Cc2ccc(F)cc2)C(=O)[C@H]1Cc1ccccc1 (stereo partly drawn)	10	.	.	1	48*	44*
CC(/C=C/c1ccco1)=N/NC(=O)c1ccc(C)nc1	-8	-1	-2	-1	60*	17
Cc1cccc(N2CCN(C(=S)Nc3ccc4nc(N5CCOCC5)cc(C)c4c3)CC2C)c1 (stereo not drawn)	-2	10	1	4	43*	16
CCN1CCN(CCCNC(=O)c2ccc3c(Cl)c4c(nc3c2)CCCC4)CC1	-2	-9	-12	3	8	.
CCOC(=O)/C(C#N)=C\c1ccc(N2CCN(C/C=C/c3ccccc3)CC2)cc1	6	3	.	3	51*	46*
COc1ccc(CC(=O)Nc2ccc(-c3noc(-c4cc(OC)c(OC)c(OC)c4)n3)cc2)cc1	-3	-4	1	4	2	.
N#C/C(=C\c1ccc(N2CCOCC2)o1)c1nc2ccccc2[nH]1	-2	4	.	1	24	.
Nc1ccc(N2CCN(C(=O)c3ccco3)CC2)cc1	15	-4	6	0	63*	44*
CCc1ccc(-c2csc(NC(=O)C3=NN(c4ccccc4)C(=O)CC3)n2)cc1	0	9	-3	1	44*	37
Cc1[nH]c(=O)[nH]c(=O)c1S(=O)(=O)Nc1ccc(F)cc1Cl	.	-4	0	.	.	.
SMILES	PP1 counter	NadD inh	Rpn11 inh	PP5 primary	PREPL inh	PREPL confirm
O=S(=O)(c1ccc(-c2csc(=Nc3ccccc3)n2CCCN2CCOCC2)cc1)N1CCOCC1	1	-8	0	2	44*	52*
CCCCCN=C(N)N/N=C/c1c[nH]c2ccc(OC)cc12	14	9	-6	2	80*	66*
Cn1nccc1C(=O)Nc1sc2c(c1C#N)CCCC2	0	-4	-9	0	-1	.
N#C/C(=C\c1ccc(N2CCOCC2)c([N+](=O)[O-])c1)c1nc2ccccc2[nH]1	-1	7	1	-2	45*	40
Cc1cccc2cc(C#N)c(N3CCN(C)CC3)nc12	-2	-2	-4	0	-5	.
CCc1ccc(OCC(=O)N/N=C2\CC(=O)c3ccccc32)cc1	7	7	7	6	54*	-2
COc1ccccc1OCCCC(=O)Nc1ccc(N2CCOCC2)cc1	-4	4	-4	1	8	.
COc1cccc(-c2ccc(SCC(=O)N3CCc4ccccc43)nn2)c1	-1	.	.	0	-38	.
CCOC(=O)c1sc(NCc2ccco2)c(-c2nc3ccccc3s2)c1N	3	17	27	2	45*	46*
O=C1OC[C@@H]2CCCN2C(=O)[C@H](CC(=O)N(CCO)Cc2ccccc2)C/C=C\C[C@H]1Cc1ccc(F)cc1	.	-6	-5	.	51*	39
COc1ccc(C(=O)c2coc3ccc(O)c(CN4CCCC4)c23)cc1	0	-8	-4	1	55*	54*
CCc1nc2nc(C)c(NS(=O)(=O)c3ccc(Cl)s3)c(=O)n2[nH]1	6	-5	-7	2	3	.
Cc1ccc(C)c(N2CCN(C(=S)Nc3ccc4nc(N5CCN(C)CC5)cc(C)c4c3)CC2)c1	1	-1	5	1	53*	37
Cc1ccccc1NC(=O)COC(=O)c1ccc(S(=O)(=O)N2CCCCCC2)cc1	.	14	-7	.	.	.
Cc1ccc(C(=O)N[C@H](C(=O)Nc2cccc(S(=O)(=O)N3CCOCC3)c2)C(C)C)cc1	.	7	2	.	.	.
O=C(NCCO)c1nc(C(=O)c2ccccc2)c2ccccc2n1	-3	-1	4	1	1	.
COCCN(C(=O)Cc1ccc(S(=O)(=O)N2CCOCC2)s1)c1c(N)n(CC(C)C)c(=O)[nH]c1=O	.	7	-15	.	.	.
O=C1NC[C@H](CCCCN2C[C@H](Cc3ccc(O)cc3)N(CC3CCCCC3)C(=O)C2=O)N(CCC2CCCCC2)C1=O	.	18	.	.	.	.
Fc1ccc(CNc2ccc(N3CCN(Cc4ccccc4)CC3)cc2)cc1	1	2	-6	2	46*	40
CCc1ccccc1NC(=O)CNC(=O)c1cc(C2CC2)nn1-c1ccccc1	2	-8	3	0	6	.
Cc1cc[n+](CC(=O)c2ccccc2)c2ccccc12	-3	3	5	0	60*	21
COc1cc2cnc(-c3ccccc3F)cc2cc1OC	.	-2	3	.	6	.
Cc1ccc(CNC(=O)CNC(=O)c2ccc(Br)o2)cc1	-1	-5	1	0	0	.
CN1C(C(=O)N2CCc3ccccc3C2)=CC(c2ccc(F)cc2)=NS1(=O)=O	1	0	-3	3	-6	.
COc1cc(/C=C2\C(=N)N3N=C(S(C)(=O)=O)SC3=NC2=O)ccc1OC(=O)c1cccs1	1	15	10	2	76*	88*

Source: PubChem (several laboratories)
